The panel holds about 83,000 compounds, 20% with a hit somewhere; the sample as a whole holds those more often.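 Assay: single dose, 48 h. Readout: percent growth (0 = no net growth; negative = cell death). Active: <10.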 The source made the active and inactive calls.

The assay deals with M14 melanoma. Description: NCI-60 one-dose screen, 48 h (100 = growth as untreated, 0 = no growth, -100 = all killed). The following applies: 10 µM unless noted. How it is done:
Growth inhibition of the M14 human tumor cell line is measured as a screen for anti-cancer activity. Cells are grown in 96 well plates and exposed to the test compound for 48 hours. Compounds are tested at a single concentration, which is 10^-5 M for most compounds. The reported endpoint is percent growth (GI% or GIPRCNT), where numbers from 0 - 100% represent growth inhibition, and numbers from -100% - 0 represent cell death. For example, a value of 40 represents 60% growth inhibition. A value of 0 means no net growth occurred over the course of the experiment. A value of -40 indicates 40% of cells at the beginning of the experiment died by the end of the experiment. A value of -100 means all cells are dead at the end of the experiment.
NCI-60 Human Tumor Cell Lines Screen was performed using the standard one-dose NCI protocol, which is described in more detail at https://dtp.cancer.gov/discovery_development/nci-60/default.htm.
Compounds with GIPRCNT values below 10 were considered active. Activity score was based on GIPRCNT using the following formula: […]
Score is 0 for GIPRCNT values of 100 or above, 50 for GIPRCNT values of 0, and 100 for GIPRCNT values of -100.
In the case of `O=c1c2ccccc2n(C[C@H]2CO2)c2ccccc12`, the growth is 6.45% (active).

For the compound `[N-]=[N+]=NCC1OC(n2cnc3c(NC(=O)Nc4ccccc4)ncnc32)C2OC(=O)CC12` (stereo not given), the growth was 108% (inactive). With `O=C1NC(=O)C(c2coc3cc(Br)ccc23)=C1c1c[nH]c2ccccc12` the figure was 31.5% (inactive); with `COc1cc2c(cc1OCCCN1CCN(C(=S)SCCC(C#N)(c3ccccc3)c3ccccc3)CC1)N=C[C@@H]1CCCN1C2=O`, -76.6% (active); with `CCCCn1c(NC(C)=O)c(S(=O)(=O)c2ccccc2)c2nc3ccccc3nc21`, 106% (inactive).

Turning to `O=C(/C=C/c1ccccc1Cl)c1cccc(OCCCCOc2cccc(C(=O)/C=C/c3ccccc3Cl)c2)c1`, the growth was 86.5% (inactive). Then `Cc1ccc(OCCOCCOCCOc2ccc(C)n(O)c2=S)c(=S)n1O`, with 36% (inactive); and `Cc1cc(Cl)nc(N2CCN(CCNc3ccnc4cc(Cl)ccc34)CC2)n1`, with 30.9% (inactive); and `Cc1nn(-c2ccc([N+](=O)[O-])cc2)c2ncnc(N/N=C/c3ccccc3O)c12`, with -17.7% (active). With `COc1ccc(C2[C@@H](Cl)C(=O)N2c2cc(OC)c(OC)c(OC)c2)cc1Cl` (stereo not given in full) the figure was -4.46% (active); with `CC12OC(CC(O)C1O)n1c3ccccc3c3c4c(c5c6ccccc6n2c5c31)C(=O)N(CCN1CCCC1)C4=O` (stereo not given), 19% (inactive). Consider `CC1(C)CC[C@]23CC[C@]4(C)[C@H](CC[C@@H]5[C@@]6(C)CCNCC(C)(C)[C@@H]6CC[C@]54C)[C@H]2[C@H]1OC3`, for which the growth was 92.8% (inactive). With `Cc1c2cnccc2c(C)c2c1c1cc(CO)ccc1n2C` the figure was -90.9% (active). With `O=C(c1c[nH]c2ccccc12)c1n[nH]c(=S)n1-c1ccc([N+](=O)[O-])cc1`, the growth is 95.9% (inactive). With `C=CCn1cc(-c2nc3ccccc3s2)c2cc(-c3ccc4c5c(cccc35)C(=O)N(CCO)C4=O)ccc21` the figure was 106% (inactive); with `O=C1CCCCN1c1ccc(C2=NCCCN2)cc1`, 104% (inactive); with `COc1ccc(Oc2ccc(/C=C/C(=O)c3cc4ccccc4oc3=O)cc2)cc1`, 90.5% (inactive). Then `O=S(=O)(Nc1cc(F)cc(F)c1)c1ccc(-c2cnc(C3CC3)o2)cc1`, with 16.5% (inactive); and `N#Cc1ccccc1-c1ccc(CN2C(=O)S/C(=C\c3ccc(Br)cc3)C2=O)cc1`, with 98.2% (inactive); and `O=C1/C(=C/c2cccc(Br)c2)COc2ccc(O)cc21`, with 76.5% (inactive).

For `O=C(NCc1ccc(Cn2c(=O)sn(-c3ccccc3)c2=O)cc1)OCc1ccc2cccc(O)c2n1`, the growth was -64.2% (active). With `O=C(Cn1nc(-c2cccc3ccccc23)ccc1=O)NCc1cccc(Cl)c1` the figure was 34% [50 µM] (inactive). With `CNCC[C@H](Oc1cccc2ccccc12)c1cccs1` the figure was 104% (inactive). Then `Fc1cccc(CNc2c3ccccc3nc3ccccc23)c1`, with 38.8% (inactive); and `COc1cc(-c2nccc3[nH]c(-c4cccc5[nH]ccc45)nc23)cc(OC)c1OC`, with 20.6% (inactive); and `O=C(/C=C/C12c3ccccc3C(c3ccccc31)C1C(=O)NC(=O)C12)c1ccc(I)cc1` (stereo not given), with 74% (inactive). As for `Cc1cc(NCCCNc2ccnc3cc(Cl)ccc23)nc(Nc2ccc(C(=O)N3CCCCC3)cc2)n1`, the growth was -68.3% (active). With `COc1ccc(Nc2ncc(I)c(NCCCNC(=O)C3CCC3)n2)cc1` the figure was 43% (inactive); with `COC(=O)c1c2c(c[n+]([O-])c1C)C(=O)C=C(NCc1ccccc1)C2=O`, -92.2% (active). With `N#Cc1c(-c2ccccc2)nc2c(c(-c3ccc(Cl)cc3)nn2-c2ccccc2)c1-c1ccc([N+](=O)[O-])cc1` the figure was 97.9% (inactive); with `Cc1cccc(-c2nc(C(C)C)sc2-c2ccnc(NCCCNS(=O)(=O)c3ccc(Cl)cc3)c2)c1`, 82.2% (inactive). With `COc1ccc2c(c1)CC[C@@H]1[C@@H]2CC[C@]2(C)c3c(cc(C#N)c4c3sc3ccccc34)C[C@@H]12` the figure was 161% (inactive); with `Oc1nc(NCc2ccccc2)sc1/C=C1\C=Nc2ncccc21`, 80.1% (inactive); with `COc1ccc2c(c1)C(C)Cc1c(ncnc1-n1cnc3cc(C)ccc31)N2C` (stereo not given), 8.87% (active).

In the case of `COc1ccc(C=Nc2c(C(=O)Nc3cccc(Cl)c3C)sc3nc(C)c(C(=O)/C=C/c4ccc(OC)cc4)cc23)cc1`, the growth is -3.16% (active). Then `CCCN(CCSSCCNc1nc(N(C)O)nc(N(C)O)n1)c1nc(N(C)O)nc(N(C)O)n1`, with 84.4% (inactive); and `O=S(O)c1cc(Cl)cc(Cl)c1OCc1ccccc1`, with 101% (inactive); and `O=C(Nc1ncc(Cc2ccccc2)s1)c1sc2ccccc2c1Cl`, with 11.1% (inactive). With `COC12C=C/C(=C(/C(=O)OCCSc3ccnn3C)C(=O)CCCCCCCCC3(OC)C=C/C(=C(/C(=O)OCCSc4ccnn4C)C(=O)CCCCCCCC1)O3)O2` the figure was -3.79% (active); with `CN(C)c1ccc(C(=S)c2ccc(N(C)C)cc2)cc1`, 51.1% (inactive).
